Reference: PubChem BioAssay (NCATS)
Inconclusive results are not listed. Entries that show only a call come without a potency. Activity calls are given as the source filed them. Calls follow the shape of the dose curve; as a rule, active = well fitted inhibition curve with a large enough effect; inconclusive = small, poorly fitted or top-dose-only effect; inactive = no such curve, though single readings can be large or run the other way.

Tests used:
[1] = qHTS assay for measurement of the activity of small molecule inhibitors on Zika virus induced Caspase-3 activity in human iPSC derived neural progenitor cells (hNPCs) (AID 1224857); also: nearly all actives have a fitted effect of over 65% in size
Procedure, shortened: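 Caspase-3/7 induction by a 6-hour ZIKV infection was quantified with a luminescent Caspase-Glo 3/7 reagent incubated 30 minutes at room temperature. Compounds were preincubated with hNPCs for 1 hour; inhibition was calculated against uninfected and infected control wells.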

[2] = qHTS assay for measurement of the activity of small molecule inhibitors on Zika virus induced Caspase-3 activity in human astrocytoma cells (AID 1224859)
Procedure, shortened: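 In SNB-19 cells plated at 250 cells/well and grown 16-20 h, compounds were applied 1 h before ZIKV (2 FFU/cell). Six hours later caspase-3/7 luminescence was recorded.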

NC(=NCCC[C@H](N)C(=O)O)N[N+](=O)[O-]
Potency [1]: inactive
Potency [2]: inactive

CCCN1CCC[C@H](c2cccc(O)c2)C1
Potency [1]: inactive
Potency [2]: inactive

NC(CP(=O)(O)O)C(=O)O (stereo unspecified)
Potency [1]: inactive
Potency [2]: inactive

C=CCN1CC[C@]23CCCCC2[C@H]1Cc1ccc(O)cc13 (stereo partly specified)
Potency [1]: inactive
Potency [2]: inactive

CC(Cc1ccc(O)cc1)NCC(O)c1cc(O)cc(O)c1 (stereo unspecified)
Potency [1]: inactive
Potency [2]: inactive

CCCCCCCCc1ccc(O)cc1
Potency [1]: inactive
Potency [2]: inactive

NC(=O)CN1CC(O)CC1=O (stereo unspecified)
Potency [1]: inactive
Potency [2]: inactive

C[C@]12CCC3C(CC[C@H]4C[C@H](O)CC[C@]34C)C1CC[C@@H]2C(=O)CO (stereo partly specified)
Potency [1]: inactive
Potency [2]: inactive

NCCc1c[nH]c2ccc(O)cc12
Potency [1]: inactive
Potency [2]: inactive

CCCCCCCCCCCCCCCC[N+](C)(C)C
Potency [1]: inactive
Potency [2]: inactive

O=C(Cc1ccc(Cl)c(Cl)c1)N1CCCCC1CN1CCCC1 (stereo unspecified)
Potency [1]: inactive
Potency [2]: inactive

CNCCc1ccc(O)c(O)c1
Potency [1]: inactive
Potency [2]: inactive

O=C(O)Cc1cnc[nH]1
Potency [1]: inactive
Potency [2]: inactive

S=C(NC1CCCCC1)N1CCC(c2cnc[nH]2)CC1
Potency [1]: inactive
Potency [2]: inactive

C[C@@H]1O[C@H](C[N+](C)(C)C)C[C@H]1O
Potency [1]: inactive
Potency [2]: inactive

NCc1cc(=O)[nH]o1
Potency [1]: inactive
Potency [2]: inactive

CC(=O)[C@H]1CCC2C3CC[C@H]4C[C@H](O)CC[C@]4(C)C3CC[C@@]21C (stereo partly specified)
Potency [1]: inactive
Potency [2]: inactive

CCCN(CCC)[C@@H]1CCc2ccc(O)cc2C1
Potency [1]: inactive
Potency [2]: inactive

c1ccc2sc(C3(N4CCCCC4)CCCCC3)cc2c1
Potency [1]: inactive
Potency [2]: inactive

NC(N)=NOCCC(N)C(=O)O (stereo unspecified)
Potency [1]: inactive
Potency [2]: inactive

O=C1CCCN1CC#CCN1CCCC1
Potency [1]: inactive
Potency [2]: inactive

CCCN1CCO[C@@H]2c3cc(O)ccc3OC[C@H]21
Potency [1]: inactive
Potency [2]: inactive

CC(=O)NCCc1c[nH]c2ccccc12
Potency [1]: inactive
Potency [2]: inactive

CS(=N)(=O)CC[C@H](N)C(=O)O (stereo partly specified)
Potency [1]: inactive
Potency [2]: inactive

COc1cc(C(O)CN)ccc1O (stereo unspecified)
Potency [1]: inactive
Potency [2]: inactive

CNCCc1c[nH]c2ccc(O)cc12
Potency [1]: inactive
Potency [2]: inactive

CC[N+]1(CCOC(=O)C(O)(c2ccccc2)c2ccccc2)CCCCC1
Potency [1]: inactive
Potency [2]: inactive

NCCc1c[nH]c2ccccc12
Potency [1]: inactive
Potency [2]: inactive
